In PubChem BioAssay AID1259245 (Vanderbilt High Throughput Screening Facility, 2017):
About 1,400 (3.5%) of roughly 40,000 compounds were called active.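 The calls were made as follows: active = any of four per-well response measures lying three or more SD from its plate-wide compound average, in either direction; inactive = the rest, inconclusive results apart.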 Many of the other results were omitted from the sample, so actives are more common in it than they were.

molecular target: Voltage-dependent calcium channel gamma-2 subunit (Mus musculus) + Glutamate receptor 2 (Rattus norvegicus) (UniProt O88602+P19491); experiment: modulators of GluA2-stargazin AMPA receptor complexes, primary screen, cell-based, membrane potential dye (AID 1259245); settings: HEK293 GluA2+stargazin, membrane potential dye (FDSS), glutamate EC50, at 30 µM, hits were called plate by plate, in both directions; compound max-min signal: compound-alone response (agonism); glutamate slope, % of max: measured here: glutamate response slope, % max
Sequence (O88602 whole entry, looked up): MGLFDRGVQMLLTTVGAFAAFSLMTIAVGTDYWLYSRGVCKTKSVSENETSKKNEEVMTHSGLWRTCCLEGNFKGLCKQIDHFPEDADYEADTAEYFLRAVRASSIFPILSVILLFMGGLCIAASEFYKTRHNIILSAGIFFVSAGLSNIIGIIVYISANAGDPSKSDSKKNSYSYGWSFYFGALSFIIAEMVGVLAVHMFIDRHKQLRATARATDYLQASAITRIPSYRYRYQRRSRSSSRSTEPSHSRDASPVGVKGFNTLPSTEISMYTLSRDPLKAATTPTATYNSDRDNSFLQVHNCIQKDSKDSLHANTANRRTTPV
Sequence (P19491 whole entry, looked up): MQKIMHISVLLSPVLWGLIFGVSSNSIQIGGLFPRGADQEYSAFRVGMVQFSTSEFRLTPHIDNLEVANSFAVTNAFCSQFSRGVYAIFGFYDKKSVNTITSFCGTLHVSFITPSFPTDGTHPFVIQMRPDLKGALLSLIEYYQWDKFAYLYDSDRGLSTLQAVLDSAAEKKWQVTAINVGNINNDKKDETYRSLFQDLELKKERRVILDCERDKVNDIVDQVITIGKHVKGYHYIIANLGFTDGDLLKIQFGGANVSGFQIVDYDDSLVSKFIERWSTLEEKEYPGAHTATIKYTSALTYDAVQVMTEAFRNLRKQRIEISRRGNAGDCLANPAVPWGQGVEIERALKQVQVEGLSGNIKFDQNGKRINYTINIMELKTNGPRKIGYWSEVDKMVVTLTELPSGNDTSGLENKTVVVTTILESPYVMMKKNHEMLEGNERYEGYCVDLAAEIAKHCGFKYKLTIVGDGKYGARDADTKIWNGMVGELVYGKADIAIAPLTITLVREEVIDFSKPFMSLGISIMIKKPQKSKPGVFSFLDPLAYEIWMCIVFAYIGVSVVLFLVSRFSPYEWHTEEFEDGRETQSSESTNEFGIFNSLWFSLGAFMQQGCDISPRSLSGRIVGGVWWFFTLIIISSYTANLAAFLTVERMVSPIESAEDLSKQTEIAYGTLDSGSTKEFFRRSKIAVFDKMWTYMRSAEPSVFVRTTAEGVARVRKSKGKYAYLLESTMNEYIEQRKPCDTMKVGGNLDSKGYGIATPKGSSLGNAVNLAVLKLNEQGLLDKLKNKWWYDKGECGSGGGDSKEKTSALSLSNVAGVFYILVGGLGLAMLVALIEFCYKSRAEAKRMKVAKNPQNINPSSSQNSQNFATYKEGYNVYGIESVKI

Compound	compound max-min signal	glutamate response, % of max	glutamate slope, % of max [%]
O=S(=O)(/C=C/c1ccccc1)NCC#CCN1CCc2ccccc2C1	0.144	41.7% (active)	55.5
Cc1cc(S(=O)(=O)NCC(O)c2ccc(C(F)(F)F)cc2)ccc1F (stereo unspecified)	0.256	28.2% (active)	41.3
Cc1cc(NC(=O)C(C)Oc2ccccc2)n(-c2nc3c(cnn3-c3ccc(C)c(C)c3)c(=O)[nH]2)n1 (stereo unspecified)	0.407	19.4% (active)	19.7
Cc1nc2ccccn2c1C(=O)Nc1ccc2c(c1)CC(=O)N2C	0.213	46.6% (active)	65.1
Cc1nn(C2CCS(=O)(=O)C2)c2nc(-c3ccccc3)cc(C(=O)Nc3ccc(F)cc3F)c12 (stereo unspecified)	0.0886	43% (inactive)	54.9
COc1cc(C(=O)Nc2nnc(-c3ccc(SC)cc3)o2)cc(OC)c1OC	0.0956	30.8% (inactive)	51.3
COc1ccc(NC(=O)CSc2nccn(-c3cccc(F)c3)c2=O)cc1Cl	0.114	29.6% (inactive)	46.8
COc1ccc2nc(N(CCN3CCOCC3)C(=O)c3ccc([N+](=O)[O-])o3)sc2c1	0.173	42.6% (active)	68.7
COc1cc(NC(=O)CSC2=NC3(CCCC3)N=C2c2ccccc2)cc(OC)c1	0.0812	57.8% (active)	80.4
COc1cccc(-c2noc(C3CCN(S(=O)(=O)c4ccc(C)cc4)CC3)n2)c1OC	0.0999	28.5% (inactive)	52.6
O=C(CSc1cc(N2CCN(c3ccccc3F)CC2)ncn1)c1cccs1	0.0768	53.6% (inactive)	73.7
O=C(Nc1onc2c1CCCC2)c1nc(-c2cnccn2)no1	0.128	29.1% (inactive)	62.8
O=C(NC1CCCCCC1)c1ccc(S(=O)(=O)c2ccccc2)nc1	0.0387	28.2% (inactive)	47.7
Cc1noc(C2CN(S(=O)(=O)c3ccc(Cl)cc3)C2)n1	0.142	44.3% (inactive)	70.8
Cc1cnc2c(c1NCCc1ccc(S(N)(=O)=O)cc1)c(=O)n(C)c(=O)n2C	0.167	32.2% (active)	50
CC(=O)c1ccc(NC(=O)CSc2ccc(NC(=O)c3ccco3)nn2)cc1	0.0373	24.5% (active)	47
COc1ccc(NC(=O)CCc2sc(C)nc2-c2cccs2)cc1OC	0.123	37.8% (inactive)	60.9
CC(O)(CNC(=O)/C=C/c1ccccc1)c1ccccc1 (stereo unspecified)	0.0976	44.2% (inactive)	61.2
COc1ccc(NC(=O)COc2ccccc2F)cc1N1CCCCC1=O	0.0429	20.8% (inactive)	35.3
CCCc1ccc(C(=O)NCC(C)(O)COC)cc1 (stereo unspecified)	0.117	37.6% (inactive)	59.3
COc1ccc(S(=O)(=O)NCC(c2cccn2C)N2CCOCC2)cc1OC (stereo unspecified)	0.0786	34.5% (inactive)	60.4
CC(C)(C)n1ncc2c(=O)n(NC(=O)Cc3ccc([N+](=O)[O-])cc3)cnc21	0.0341	22.1% (inactive)	47.4
Cc1nc2ccccn2c1C(=O)NCC(O)(c1ccccc1)C(F)(F)F (stereo unspecified)	0.141	14.1% (inactive)	49.7
Cc1cc(C)n(CCNC(=O)c2nc(-c3cnccn3)no2)n1	0.147	48.6% (inactive)	86.3

Compound	compound max-min signal	glutamate response, % of max	glutamate slope, % of max [%]
COc1ccc([N+](=O)[O-])cc1NC(=O)c1ccno1	0.13	15.2% (inactive)	32.1
Cc1cc(S(=O)(=O)NCC2(O)CCCC2)ccc1F	0.0902	36% (inactive)	60.8
Cc1ccc(C(=O)Nc2cccc(N3CCCC3=O)c2)cc1[N+](=O)[O-]	0.195	33.5% (active)	54.6
CCOc1ccc(Nc2cc(C)nc3c4c(C)cc(C)nc4nn23)cc1	0.205	36.4% (inactive)	58.7
Cn1nc(NC(=O)/C=C\c2ccc3c(c2)OCO3)c2c1NC(=O)CC2c1ccco1 (stereo unspecified)	0.119	38.8% (inactive)	66.5
COc1ccc(OC)c(-c2ccc(=O)n(CC(=O)N3CCOCC3)n2)c1	0.0773	62.3% (inactive)	97.9
COc1ccc2c(=O)c(Oc3ccc(C(=O)Nc4cccnc4)cc3)c(C)oc2c1	0.137	24.4% (inactive)	41.6
COCCNC(=O)C(=O)Nc1cc(N2CCCS2(=O)=O)ccc1OC	0.105	22.8% (inactive)	46.1
CC(=O)N1CC(C(=O)Nc2cccc3nsnc23)C1	0.0775	30.1% (inactive)	49.8
O=C(CCCS(=O)(=O)c1ccc(F)cc1)Nc1cccc2c1C(=O)NC2=O	0.0985	41.1% (inactive)	66.5
Cc1cc(C(=O)Nc2nc(-c3cccs3)cs2)on1	0.0444	13.4% (inactive)	25.9
COCc1cnc2c(c1SCc1ccc(Br)cc1)c(=O)n(C)c(=O)n2C	0.0342	27% (inactive)	47.1
O=C(CSCc1ccccc1)Nc1ccccc1F	0.0999	23.2% (inactive)	36.5
COc1ccc(-n2nc3c(c2NC(=O)C(=O)N2CCCCC2)CSC3)cc1	0.0721	33.6% (active)	59.2
Cc1nc(NC(=O)c2ccc3c(c2)CCCC3)sc1C	0.129	29.7% (inactive)	50.6
O=S(=O)(Cc1ccc(Cl)cc1)c1ccc(NCc2ccccc2)nn1	0.0863	49.2% (inactive)	64.8
CCOc1ccc2nc(NC(=O)c3ccc(S(=O)(=O)N(C)C)o3)sc2c1	0.115	31.5% (inactive)	54.4
O=C(NCc1ccsc1)c1c(F)cccc1F	0.0794	28.8% (inactive)	48.6
O=C(CCn1ccc(=O)[nH]c1=O)N1CCN(c2ccc(-c3ccccn3)nn2)CC1	0.117	16.7% (inactive)	21.1
CCOC(=O)c1ccc(NC(=O)c2cccnc2)cc1	0.0638	27.5% (inactive)	53.7
COc1ccc2nc(N(CCN3CCOCC3)C(=O)c3ccccc3S(C)(=O)=O)sc2c1	0.0288	22.5% (inactive)	42.4
COc1ccc2nc(N(CCN3CCOCC3)C(=O)c3cc4cc([N+](=O)[O-])ccc4s3)sc2c1	0.0573	31% (inactive)	45.5
CC(O)(CNC(=O)NCc1ccc(F)cc1)c1ccc(-c2ccccc2)cc1 (stereo unspecified)	0.113	15.8% (inactive)	57.2
